Rows were chosen to be rich in hits. Some 0.9% of all compounds tested hit in one or more screens of this group.
SRC3 TRFRET art = TR-FRET detection interference compounds, artefact control for PPARgamma SRC-3 recruitment agonists, biochemical, TR-FRET ratio. TR-FRET artefact counter-screen, PPARgamma/SRC-3 format; stronger effect = higher value. TR-FRET ratio at 8 µM. hit rate 0.39% among 99,000. AID 1048, 2008; in the data active = TR-FRET ratio above about 2000
PPARg SRC1 recr = PPARgamma agonists recruiting SRC-1 coactivator, primary screen, biochemical; hit rate 0.41% among 200,000; PPARgamma-SRC-1 coactivator recruitment biochemical assay; activation, % at 8 µM; Peroxisome proliferator-activated receptor gamma (Homo sapiens), P37231; in the data active = activation above about 19%;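 note: 0% = DMSO and 100% = reference agonist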
Target sequence (P37231 whole entry, looked up): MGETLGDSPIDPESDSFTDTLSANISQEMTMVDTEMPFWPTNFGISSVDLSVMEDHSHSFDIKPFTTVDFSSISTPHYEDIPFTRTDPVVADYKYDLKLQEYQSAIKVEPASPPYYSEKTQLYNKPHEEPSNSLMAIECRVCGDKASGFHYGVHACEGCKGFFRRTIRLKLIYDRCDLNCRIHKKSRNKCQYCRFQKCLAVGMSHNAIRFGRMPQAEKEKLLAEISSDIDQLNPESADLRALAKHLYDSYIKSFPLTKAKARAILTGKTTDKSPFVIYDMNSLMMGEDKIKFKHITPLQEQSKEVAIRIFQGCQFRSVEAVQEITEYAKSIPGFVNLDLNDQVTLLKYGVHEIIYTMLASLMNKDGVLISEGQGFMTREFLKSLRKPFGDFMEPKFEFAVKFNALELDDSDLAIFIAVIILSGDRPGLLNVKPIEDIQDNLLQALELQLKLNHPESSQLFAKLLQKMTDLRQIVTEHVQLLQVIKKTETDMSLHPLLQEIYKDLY
PPARg SRC-3 ag = PPARgamma agonists recruiting SRC-3 coactivator, primary screen, biochemical. activation, % at 8 µM. Peroxisome proliferator-activated receptor gamma (Homo sapiens), P37231. hit rate 0.26% among 200,000. AID 731, 2007. biochemical PPARgamma/SRC-3 coactivator recruitment assay; in the data active = activation above about 23%;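 note: 0% = DMSO and 100% = reference agonist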
SRC1 TRFRET art = TR-FRET detection interference compounds, primary screen, artefact control for PPARgamma SRC-1 recruitment agonists, biochemical, TR-FRET emission ratio; TR-FRET ratio at 8 µM; hit rate 0.34% among 99,000; TR-FRET detection artefact counter-screen; stronger effect = higher value; in the data active = TR-FRET ratio above about 2300
PPARg SRC-2 ag = agonists of PPARg-SRC-2 recruitment, primary screen, biochemical, HTS; Peroxisome proliferator-activated receptor gamma (Homo sapiens), P37231; PPARgamma LBD-SRC-2 recruitment; activation, % at 8 µM; hit rate 0.34% among 200,000; AID 1032, 2008;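 note: 0% = vehicle and 100% = reference agonist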
TR-FRET SRC-2 ct = TR-FRET signal artefacts, primary screen, artefact control for PPARgamma SRC-2 agonist project, biochemical | TR-FRET artefact counter-screen; stronger effect = higher value | TR-FRET ratio at 8 µM | hit rate 0.4% among 200,000 | AID 1049, 2008; in the data active = TR-FRET ratio above about 2000
PPARg SRC2 ag = agonists of PPARgamma SRC-2 coactivator recruitment, confirmation, biochemical, HTS | shares compounds with PPARg SRC-3 ag | biochemical SRC-2 recruitment by PPARgamma | activation, % at 8 µM | hit rate 52% among 790 | AID 1297, 2008;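 note: 0% = vehicle alone and 100% = reference agonist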
PPARg SRC1 conf = PPARgamma agonists recruiting SRC-1 coactivator, confirmation, biochemical. shares compounds with PPARg SRC-3 ag. PPARgamma–SRC-1 coactivator recruitment biochemical assay. activation, % at 8 µM. hit rate 43% among 790; in the data active = activation above about 20%;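 note: 0% = vehicle wells and 100% = reference agonist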
PPARg SRC3 ag = PPARgamma-driven SRC-3 coactivator recruitment agonists, confirmation, biochemical | shares compounds with PPARg SRC-3 ag | biochemical PPARgamma-SRC-3 coactivator recruitment, agonist mode | hit rate 29% among 790 | AID 1301, 2008 | activation, % at 8 µM; in the data active = activation above about 24%;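 note: 0% = vehicle wells and 100% = reference agonist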
* hit, by the source's call. Cut-off read from the data, not from the text of the source, unless noted: active = activation above about 22%; inactive = the rest.

Screening CCn1c(=O)cc(SCC(=O)NCCN2CCN(Cc3ccccc3)CC2)c2ccccc21 returned PPARg SRC1 recr 49*, PPARg SRC-3 ag 70*, PPARg SRC-2 ag 63*, TR-FRET SRC-2 ct 3069*, PPARg SRC2 ag 29*, PPARg SRC1 conf 16 and PPARg SRC3 ag 18.
Screening COc1cc(OC)c(-c2c3cc(O)c(=O)cc-3oc3cc(O)c(O)cc23)cc1OC returned SRC3 TRFRET art 1808, PPARg SRC1 recr 1, PPARg SRC-3 ag 3, SRC1 TRFRET art 2053, PPARg SRC-2 ag 8 and TR-FRET SRC-2 ct 1611.
Screening CCN(CC)CCCN1C(=O)C(O)=C(C(=O)c2cc3ccccc3o2)C1c1ccccn1 (configuration not stated) returned PPARg SRC1 recr 43*, PPARg SRC-3 ag 62*, PPARg SRC-2 ag 48*, TR-FRET SRC-2 ct 2586*, PPARg SRC2 ag 40*, PPARg SRC1 conf 30* and PPARg SRC3 ag 27*.
For CCN(CC)c1ccc(/C=C2\NC(=O)NC2=O)cc1 the results were SRC3 TRFRET art 1594, PPARg SRC1 recr 15, PPARg SRC-3 ag 13, SRC1 TRFRET art 2555*, PPARg SRC-2 ag 25*, TR-FRET SRC-2 ct 1573, PPARg SRC2 ag 11, PPARg SRC1 conf 9 and PPARg SRC3 ag 7.
For Cc1nc(SCC(=O)Nc2ccc3c(c2)OCCO3)c2oc3ccccc3c2n1 the results were PPARg SRC1 recr 8, PPARg SRC-3 ag 12, PPARg SRC-2 ag 16 and TR-FRET SRC-2 ct 1540.
`COc1ccc2nc(SCC(=O)Nc3ccc(S(=O)(=O)N4CCCC4)cc3)c(C#N)cc2c1` gave PPARg SRC1 recr 86*, PPARg SRC-3 ag 83*, PPARg SRC-2 ag 78*, TR-FRET SRC-2 ct 4855*, PPARg SRC2 ag 79*, PPARg SRC1 conf 62* and PPARg SRC3 ag 48*.
`CCOC(=O)N1CCC(NC(=O)CSc2cc(=O)n(CC)c3ccccc23)CC1` gave PPARg SRC1 recr 55*, PPARg SRC-3 ag 45*, PPARg SRC-2 ag 48*, TR-FRET SRC-2 ct 2762*, PPARg SRC2 ag 38*, PPARg SRC1 conf 27* and PPARg SRC3 ag 25*.
Cc1c(NC(=O)C(C)OC(=O)c2ccc([N+](=O)[O-])s2)c(=O)n(-c2ccccc2)n1C (configuration not stated) was read as SRC3 TRFRET art 1426, PPARg SRC1 recr 0, PPARg SRC-3 ag 3, SRC1 TRFRET art 1584, PPARg SRC-2 ag -1 and TR-FRET SRC-2 ct 1369.
`Cc1ccc2nc(N3C(=O)C(O)=C(C(=O)c4ccc(C)o4)C3c3cccc(O)c3)sc2c1` (configuration not stated) gave SRC3 TRFRET art 1853, PPARg SRC1 recr 15, PPARg SRC-3 ag 10, SRC1 TRFRET art 2305, PPARg SRC-2 ag 24*, TR-FRET SRC-2 ct 1951, PPARg SRC2 ag 4, PPARg SRC1 conf 4 and PPARg SRC3 ag 2.
For O=C(CCn1c(=S)oc2ccccc21)Nc1ccc(F)cc1 the results were SRC3 TRFRET art 1616, PPARg SRC1 recr 7, PPARg SRC-3 ag 2, SRC1 TRFRET art 1871, PPARg SRC-2 ag 0 and TR-FRET SRC-2 ct 1550.
`Cn1c(=O)cc(SCC(=O)N2CCN(c3ccccn3)CC2)c2ccccc21` gave PPARg SRC1 recr 38*, PPARg SRC-3 ag 53*, PPARg SRC-2 ag 55*, TR-FRET SRC-2 ct 2556*, PPARg SRC2 ag 40*, PPARg SRC1 conf 29* and PPARg SRC3 ag 27*.
For COc1ccc(C(=O)Nc2nc3ccc4nc(C)sc4c3s2)cc1 the results were PPARg SRC1 recr 67*, PPARg SRC-3 ag 56*, PPARg SRC-2 ag 14, TR-FRET SRC-2 ct 1790, PPARg SRC2 ag 45*, PPARg SRC1 conf 29* and PPARg SRC3 ag 27*.
CCOC(=O)c1sc(NC(=O)CSc2nnc(C(C)C)n2C)nc1C was read as PPARg SRC1 recr 3, PPARg SRC-3 ag 13, PPARg SRC-2 ag 1 and TR-FRET SRC-2 ct 1699.
Screening CCc1ccc(C2c3[nH]c4ccccc4c3CCN2C(=O)c2cc(C)nn2C)cc1 (configuration not stated) returned SRC3 TRFRET art 1528, PPARg SRC1 recr -6, PPARg SRC-3 ag -2, SRC1 TRFRET art 1739, PPARg SRC-2 ag 2 and TR-FRET SRC-2 ct 1545.
Screening CC(C)OC(=O)CNc1n[nH]c(=S)[nH]c1=O returned SRC3 TRFRET art 4653*, PPARg SRC1 recr 113*, PPARg SRC-3 ag 74*, SRC1 TRFRET art 5153*, PPARg SRC-2 ag 129*, TR-FRET SRC-2 ct 4518*, PPARg SRC2 ag 106*, PPARg SRC1 conf 78* and PPARg SRC3 ag 71*.
`COC(=O)c1c(NC(=S)Nc2ccccc2Cl)sc(C)c1C` gave PPARg SRC1 recr 22*, PPARg SRC-3 ag 38*, PPARg SRC-2 ag 31*, TR-FRET SRC-2 ct 2012*, PPARg SRC2 ag 31*, PPARg SRC1 conf 24* and PPARg SRC3 ag 19.
For COc1ccc(OC)c(NC(=O)CSc2nnc(-c3cccnc3)s2)c1 the results were SRC3 TRFRET art 1442, PPARg SRC1 recr 4, PPARg SRC-3 ag 6, SRC1 TRFRET art 1752, PPARg SRC-2 ag 10 and TR-FRET SRC-2 ct 1585.
`O=c1oc(-c2ccccc2F)nc2c1cnn2-c1ccccc1` gave PPARg SRC1 recr 23*, PPARg SRC-3 ag 24, PPARg SRC-2 ag 18, TR-FRET SRC-2 ct 1482, PPARg SRC2 ag 14, PPARg SRC1 conf 25* and PPARg SRC3 ag 27*.
Screening CC(Nc1ccc(Br)cn1)c1cc(Cl)ccc1O (configuration not stated) returned PPARg SRC1 recr 78*, PPARg SRC-3 ag 52*, PPARg SRC-2 ag 37*, TR-FRET SRC-2 ct 1617, PPARg SRC2 ag 33*, PPARg SRC1 conf 51* and PPARg SRC3 ag 41*.
`Cc1c(Cl)cccc1N1CC(C(=O)Nc2nccs2)CC1=O` (configuration not stated) gave PPARg SRC1 recr 7, PPARg SRC-3 ag -7, PPARg SRC-2 ag 2 and TR-FRET SRC-2 ct 1575.
Screening Cn1c(N=Nc2ccc(N3CCOCC3)cc2)[n+](C)c2ccccc21 returned SRC3 TRFRET art 2227*, PPARg SRC1 recr 43*, PPARg SRC-3 ag 39*, SRC1 TRFRET art 2668*, PPARg SRC-2 ag 53*, TR-FRET SRC-2 ct 2551*, PPARg SRC2 ag 22, PPARg SRC1 conf 18 and PPARg SRC3 ag 17.

Compound activity from PubChem BioAssay.
